High-throughput results as filed in PubChem.
In the library only some 2.4% were active in any assay of this set; here they are far more common.
D2 PAM-1 – positively modulates the human D2 dopamine receptor allosterically; 340,000 tested, 0.34% active; P14416; HEK293 T-REx D2, calcium flux, EC20 dopamine potentiation; potentiation, % at 10 µM;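 active = potentiation over 3 SD above the plate norm, cut at about 30% in these data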
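Cells plated with tetracycline inducer and held overnight at 30 C; calcium dye loaded 30–90 min at room temperature; baseline taken, compound added and read 180 s; EC20 dopamine then added and read 180 s.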
D2 antag – antagonizes the human D2 dopamine receptor. inhibition, % at 10 µM. P14416. 340,000 tested, 2% active. HEK293 TREx D2 cells, calcium flux, dopamine EC80; in the data active = inhibition above about 30%; inactive = below that, where a call was filed
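Tetracycline-induced HEK293 TREx cells expressing D2 receptor forced-coupled to calcium signalling, loaded with no-wash calcium dye. Compounds added and calcium flux read 180 s, then dopamine added at EC80 and read a further 180 s.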
D2 PAM-2 – human D2 receptor positive allosteric modulation. P14416. DiscoveRx D2 beta-arrestin cells, luminescence, 90 min; 100% = 57 uM dopamine signal. potentiation, % (no concentration beside the values). 360,000 tested, 0.23% active; in the data active = potentiation above about 50%; inconclusive = mostly about 30% to 49%
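PathHunter beta-arrestin assay in DiscoveRx D2 cells. Compounds were added with an EC20 of dopamine (50 nM final) for 90 min at 37 deg C. Luminescence was read 1 h after detection reagent, with 57 uM dopamine as the EC100 control.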
D2 ag-1 – agonists of human D2 dopamine receptor (beta-arrestin); DiscoveRx PathHunter D2 beta-arrestin, luminescence, 90 min; 100% = 57 uM dopamine signal; AID 624465; 360,000 tested, 0.084% active; activation, % (no concentration beside the values); in the data active = activation above about 40%; inconclusive = between about 15% and that limit
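Agonist mode: compounds alone added to overnight-plated D2 PathHunter cells for 90 min at 37 C, with 57 uM final dopamine (EC100) defining full response. Beta-arrestin recruitment detected by chemiluminescent reagent, read after 1 h at ambient temperature.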
D2 ag-2 – agonists of human D2 dopamine receptor; activation, % at 2 µM; AID 485358; P14416; HEK293 T-REx D2 cells, calcium flux agonist mode; 340,000 tested, 0.53% active;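 active = activation over 3 SD above normal in the single-dose calcium agonist read, cut at about 30% in these data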
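Tetracycline-induced HEK293 T-REx cells with force-coupled D2 receptor, plated overnight at 30 C, loaded with no-wash calcium dye. After a 10 s baseline, compound was pin-added and calcium flux read kinetically for 180 s; calcium rises flagged agonists.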
D3 arrestin ag – confirmation of human D3 dopamine receptor agonists, beta-arrestin; shares compounds with D2 ag-2; DiscoveRx D3 beta-arrestin cells, luminescence, 90 min; Potency, µM (titrated, usually from 76.9 µM), usual class: activators; 2,300 tested, 4% active; AID 720506; also: nearly all actives have a fitted effect of over 70% in size
Target sequence (P35462 whole entry, looked up): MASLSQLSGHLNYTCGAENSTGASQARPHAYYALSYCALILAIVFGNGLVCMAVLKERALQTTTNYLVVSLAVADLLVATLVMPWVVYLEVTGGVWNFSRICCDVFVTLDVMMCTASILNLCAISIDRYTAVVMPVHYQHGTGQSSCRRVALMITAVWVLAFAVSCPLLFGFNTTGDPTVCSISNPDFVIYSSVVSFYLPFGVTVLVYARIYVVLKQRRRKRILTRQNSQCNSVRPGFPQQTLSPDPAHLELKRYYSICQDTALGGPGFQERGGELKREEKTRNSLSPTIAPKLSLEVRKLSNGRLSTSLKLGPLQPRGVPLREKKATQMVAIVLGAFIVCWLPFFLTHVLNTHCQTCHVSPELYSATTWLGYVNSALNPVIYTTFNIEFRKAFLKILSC
D2 ag-3 – D2 receptor agonism, beta-arrestin counterscreen. 2,300 tested, 5.9% active. AID 720507. Potency, µM (doses to about 76.9 µM), hits mostly activators. DiscoveRx PathHunter D2 beta-arrestin, luminescence, 90 min; response scale: percent relative to full dopamine signal. shares compounds with D2 ag-2; also: nearly all actives have a fitted effect of over 70% in size
A number is an active result; – = inactive; ? = inconclusive; · = no result given. Unless noted, calls follow the shape of the dose curve; as a rule, active = well fitted activation curve with a large enough effect; inconclusive = small, poorly fitted or top-dose-only effect; inactive = flat fitted curve, though single readings scatter.

SMILES	D2 PAM-1	D2 antag	D2 PAM-2	D2 ag-1	D2 ag-2	D3 arrestin ag	D2 ag-3
O=C(c1ccc(F)cc1)N1CCN(CCc2ccncc2)CC1	·	·	·	·	–	·	·
CC(=O)OCCn1c(C)[n+](CCOC(C)=O)c2cc(Cl)c(Cl)cc21	–	–	–	–	–	·	·
CCOc1cc(CNCc2ccccc2)ccc1OCc1ccc(Cl)cc1	·	·	–	–	·	·	·
COc1ccc(CNC(=O)[C@]2(C)CCC[C@@]3(C)C4CC[C@@]5(C)C[C@]4(CCC32)CC5=O)cc1 (stereo partly specified)	–	–	–	–	–	–	–
O=C(CCSc1ccc(F)cc1)NNC(=O)c1ccccc1Cl	–	–	–	–	–	–	–
Cc1ccc(Sc2c(C)nn(C(=O)COc3ccccc3)c2C)cc1	–	·	·	·	–	·	·
O=C(c1ccc(N2CCOCC2)c([N+](=O)[O-])c1)N1CCN(Cc2ccccc2)CC1	–	–	–	–	60	–	–
COc1cc(NC(=O)NCCN2CCN(c3ccccc3)CC2)cc(OC)c1OC	–	76.0	–	–	75.0	–	?
COc1ccc2c(c1)CC(C(=O)Nc1cc(OC)c(OC)c(OC)c1)CO2 (stereo unspecified)	–	·	·	·	–	·	·
COCCN1CCN(Cc2ccc(C(=O)NC(C)C)cc2)C(=O)C1=O	–	·	·	·	–	·	·
COC(=O)C1C2CC3c4[nH]c5cc(OC)ccc5c4CCN3CC2CC(O)C1OC (stereo unspecified)	·	·	–	–	·	·	·
C=CCn1c(COc2ccc(Cl)cc2)nnc1SCC(=O)Nc1ccc(S(N)(=O)=O)cc1	–	–	–	–	59	–	–
COc1ccccc1NS(=O)(=O)c1ccc(NC(=O)c2nc3nc(C)cc(C(F)F)n3n2)cc1	–	38.6	–	–	–	–	–
CC(C)CC(N)c1csc(NC(=O)C(c2ccccc2)c2ccccc2)n1 (stereo unspecified)	·	·	–	–	·	·	·
O=C(c1cccc(C(=O)N(c2ccccn2)C2CCCCC2)c1)N(c1ccccn1)C1CCCCC1	–	62	–	?	70	–	?
Cn1c(=O)n(Cc2ccccc2)c(=O)c2c1nc1n2CCCN1Cc1ccccc1	–	–	–	–	–	·	·
COc1ccc(SC[C@H](Cc2ccccc2)N2CC[C@@H](C(C)(C)C)CCC2=O)cc1	–	–	–	–	–	–	–
Cc1ccc(S(=O)(=O)N2C[C@H]3C(=O)C[C@@H](c4ccccc4)N(S(=O)(=O)c4ccc(C)cc4)[C@H]3C[C@H]2c2ccccc2Cl)cc1	·	·	–	–	·	·	·
COC(=O)Nc1cc([N+](=O)[O-])ccc1OC	–	–	–	–	–	·	·
O=C(COC(=O)C1CC(O)CN1S(=O)(=O)c1ccc(Cl)cc1)c1ccccc1 (stereo unspecified)	–	–	–	–	–	·	·
COc1cc(CN2CCN(c3ncccn3)CC2)cc(OC)c1	–	87	–	56	88	?	2.8µM
CC(CCc1ccccc1)NCc1ccc(Cl)cc1Cl (stereo unspecified)	–	45	–	–	52	–	–
CCCN1C(=O)/C(=C/c2c(NCCCOC(C)C)nc3c(C)cccn3c2=O)SC1=S	–	–	–	–	–	–	–
CC(C(=O)Nc1ccc([N+](=O)[O-])cc1)N1CCN(C/C=C/c2ccccc2)CC1 (stereo unspecified)	–	52.7	–	–	67.0	?	?
COCCNc1nc(NCc2ccccc2)c2cnn(C)c2n1	·	·	–	–	·	·	·
SMILES	D2 PAM-1	D2 antag	D2 PAM-2	D2 ag-1	D2 ag-2	D3 arrestin ag	D2 ag-3
OCCC1CN(C/C=C/c2ccco2)CCN1Cc1ccccc1 (stereo unspecified)	–	–	–	–	–	–	–
COC(=O)C1CCN(Cc2ccc(OCCCN3CCN(c4ccc([N+](=O)[O-])cc4)CC3)cc2)CC1	–	75	–	–	54	–	–
Cc1ccc(OCCCCNC(C)(C)C)c([N+](=O)[O-])c1	–	–	–	–	–	·	·
O=C(CC1NCCc2ccccc21)Nc1ccc(Oc2ccccc2)cc1 (stereo unspecified)	–	60.3	–	–	67.9	–	–
CC(C)N1CC2(CC(c3ccccc3C(F)(F)F)=NO2)CN1C(=O)c1ccco1 (stereo unspecified)	·	·	–	–	·	·	·
CCC(=O)N1CCc2cc(CNC(=O)C(CC)c3ccccc3)ccc21 (stereo unspecified)	–	·	·	·	–	·	·
COc1ccc(CNC(C)CCc2ccccc2)cc1 (stereo unspecified)	–	62	–	–	64	–	–
Cc1cccc(C(=O)NNC(=O)c2ccc(NS(=O)(=O)c3cccs3)cc2)c1C	–	–	–	–	–	–	–
CCN1CC2=C(OC(N)=C(C#N)C2c2cccs2)/C(=C/c2cccs2)C1 (stereo unspecified)	·	·	–	–	·	–	–
CC(=O)c1ccc(OC(C)C(=O)OCC(=O)NCCc2ccccc2)cc1 (stereo unspecified)	–	–	–	–	–	–	–
O=[N+]([O-])c1ccc(C(c2sc3nc(-c4ccco4)nn3c2O)N2CCN(Cc3ccccc3)CC2)cc1 (stereo unspecified)	·	·	·	·	–	·	·
Cc1cc(C)cc(Nc2cc(=O)n(C3CCCCC3)c(=O)[nH]2)c1	–	–	–	–	–	·	·
CCC(=O)N/N=C/c1ccc(OS(=O)(=O)c2ccccc2)cc1	–	–	–	–	–	·	·
CC(=O)c1ccc(N2C(=O)Nc3ccccc3S2(=O)=O)cc1	–	·	·	·	–	·	·
Cc1ccc(-n2nc3c(=O)n(CC(=O)NCc4ccccn4)nc(C)c3c2C)cc1	–	–	–	–	51.7	–	–
O=c1oc2ccccc2c(Nc2ccc(O)cc2)c1[N+](=O)[O-]	–	–	–	–	–	·	·
COc1ccc(-c2nnc(SCC(=O)Nc3ccc(Cl)cc3)s2)cc1	–	·	·	·	–	·	·
CCOC(=O)C1=C(CSc2nc(CC)c(C)cc2C#N)OC(N)=C(C#N)C1c1ccc(OC)cc1 (stereo unspecified)	–	–	–	–	–	–	–
CCOc1ccc(NC(C)=O)cc1[N+](=O)[O-]	–	–	–	–	–	·	·
CC(C)(C)c1ccc(S(=O)(=O)NC(=O)C2(C)CCN2C(=O)C2CCCCC2)cc1 (stereo unspecified)	·	·	–	–	·	·	·
CC1CCN(Cc2c(C(=O)N/N=C/c3cc(Br)ccc3O)nnn2-c2nonc2N)CC1	–	–	–	–	–	·	·
OCC1(Cc2cccc(C(F)(F)F)c2)CCN(Cc2cc3ccccc3o2)CC1	–	–	–	51	49	?	40µM
COc1ccc(Cl)cc1NC(=O)c1c(NCc2cccs2)sc2c1CCC(C)C2 (stereo unspecified)	–	·	·	·	–	·	·
Cc1cc(C)c(NC(=O)Cn2cnc3c(oc4ccccc43)c2=O)c(C)c1	–	–	–	–	–	–	–
Nc1nc2ccccc2n1/N=C/c1ccc([N+](=O)[O-])s1	–	–	–	–	–	?	–
COc1ccccc1OCC(=O)N1CCN(S(=O)(=O)c2ccc(Cl)cc2)CC1	–	–	–	–	–	·	·
Cc1cc(C)cc(OCC(=O)Nc2ccc(Cl)c(-c3nc4ncccc4o3)c2)c1	–	·	·	·	–	·	·
COCCNC(=O)c1cccc(OC2CCN(C(C)COc3ccccc3)CC2)c1 (stereo unspecified)	–	–	–	–	45	–	–
